Drawing on PubChem BioAssay AID372 (MTDP, 2006), this text covers inhibition for 67 compounds.

In all, about 100,000 compounds went through this assay and about 770 (0.77%) were called active. The full list was thinned out, with actives kept by preference. Unmarked numbers belong to inactive results. No stated cut-off is given here; in the data, active means inhibition above about 50%; inactive means the rest.

For this experiment, the target named is Gag-Pol polyprotein (Human immunodeficiency virus type 1 group M subtype B (isolate HXB2)) (UniProt P04585). In words: RNase H inhibition, HIV 1 Gag Pol polyprotein, FRET biochemical assay, screening (AID 372). Conditions: HIV-1 RT RNase H, FRET RNA/DNA substrate fluorescence; at 10 µM; active compounds read high.
Take `Cc1cccc(C2C(=O)c3ccccc3C2=O)c1C`: the inhibition (in general, the percentage by which the read-out fell short of the control) is 13%.
For the compound `COc1cc(/C=C2/SC(=S)NC2=O)ccc1OCc1ccccc1C#N`, the inhibition was 46%.
The same measure for `CC1=C(C(=O)OCCc2ccccc2)C(c2ccc(C)s2)NC(=O)N1` (configuration not stated): 19%; for `COc1cc(NC(=O)c2cc(Cl)c(OC)c(Cl)c2)ccc1NC(=O)c1cc2ccccc2o1`: 52% (active).
As for `CCOC(=O)c1cc(-c2ccccc2)sc1NC(=O)c1ccc([N+](=O)[O-])cc1`, the inhibition was 22%.
For the compound `Cc1ccc(-c2nc3cc(Cl)ccc3o2)cc1NC(=O)c1cccc([N+](=O)[O-])c1`, the inhibition is 57% (active).
With `Cc1ccc2nc(-c3ccc(Cl)cc3)cn2c1`, the inhibition was 5%.
Turning to `COc1ccc(OC)c(NC(=O)COc2ccc(Cl)c(C)c2)c1`, the inhibition was 15%.
On to `O=C1CS/C(=N/N=C/c2ccc(-c3ccc(Br)cc3)o2)N1`, for which the inhibition is 14%.
Consider `Cc1ccc(C)c(NC(=S)NC(=O)c2ccc(C)c([N+](=O)[O-])c2)c1`, for which the inhibition is 33%.
For the compound `Cc1ccccc1OCCOc1ccc(/C=c2\sc3nc4ccccc4n3c2=O)cc1`, the inhibition was 5%.
In the case of `Cc1ccc(C(=O)NC(=S)Nc2ccc(-c3nc4ccccc4s3)cc2)cc1C`, the inhibition was 35%.
For `Cc1ccc(C(=O)Nc2ccccc2)cc1[N+](=O)[O-]`, the inhibition was 7%.
For the compound `CCCc1cc2c(-c3ccccc3)cc(=O)oc2cc1OCc1ccc(C(=O)O)o1`, the inhibition was 59% (active).
Consider `CCOc1ccc(C(=O)Nc2cccc(NC(=O)c3ccccc3Cl)c2)cc1`, for which the inhibition is 8%.
`Cc1onc(-c2ccccc2Cl)c1C(=O)N1CCN(c2ccccc2F)CC1`: the inhibition is 0%.
For `Nc1ccc[n+](CC(=O)c2ccccc2)c1`, the inhibition was 2%.
Consider `COc1ccc(S(=O)(=O)N2CCN(CCN3C(=O)c4cccc5cccc(c45)C3=O)CC2)cc1`, for which the inhibition is 15%.
For the compound `CC1=NN(c2ccc(S(N)(=O)=O)cc2)C(=O)/C1=C\c1ccc(-c2ccc(Cl)c(C(=O)OC(C)C)c2)o1`, the inhibition was 59% (active).
Turning to `COc1ccccc1-n1c(O)c(C=C2C=Nc3ccccc32)c(=O)[nH]c1=S`, the inhibition was 7%.
Regarding `Cc1ccc(S(=O)(=O)Oc2ccc(/C=C3\SC(=S)NC3=O)cc2)cc1[N+](=O)[O-]`, the inhibition is 57% (active).
For the compound `Cc1sc(NS(=O)(=O)c2ccc([N+](=O)[O-])cc2)nc1-c1ccc(Br)cc1`, the inhibition was 12%.
The same measure for `CC1(C)CC(=O)C(C=NC2CCCCCCC2)=C(O)C1`: 3%; for `Cc1ccc(N(CC(=O)O)S(C)(=O)=O)cc1C`: 0%.
On to `Cc1cccc(C(=O)NC(=S)Nc2ccc(-c3nc4ccccc4s3)cc2)c1`, for which the inhibition was 35%.
The same measure for `O=C(Nc1ccc(F)cc1F)c1cccc(I)c1`: 4%; for `COc1ccc(CC(=O)N/N=C/c2ccc(I)o2)cc1`: 0%; for `O=C(N/N=C/c1ccc(Cl)c([N+](=O)[O-])c1)c1ccc(O)c(O)c1`: 53% (active).
As for `O=C1NN(c2ccc(Cl)cc2)C(=O)/C1=C\c1ccc(O)c(O)c1`, the inhibition is 57% (active).
Regarding `COc1cccc(/C=C/c2nc3ccccc3c(=O)n2-c2cccc([N+](=O)[O-])c2)c1O`, the inhibition is 27%.
Take `CCCCC(O)(CCCC)c1ccccc1O`: the inhibition is 3%.
Turning to `COc1ccc(Cl)cc1C(=O)Nc1cccc(C)n1`, the inhibition is 0%.
Regarding `CCOC(=O)C1=C(C)N=c2s/c(=C\c3ccc(-c4cc(C)c(C)c([N+](=O)[O-])c4)o3)c(=O)n2C1c1ccccc1` (configuration not stated), the inhibition was 46%.
For the compound `Cc1ccccc1N1C(=O)c2ccc(-c3nc4ccccc4c(=O)o3)cc2C1=O`, the inhibition was 2%.
The same measure for `O=C1NC(=O)/C(=C\c2ccc(Cl)cc2Cl)S1`: 16%; for `CCOC(=O)c1ccc(NC(=S)NCCO)cc1`: 0%.
The same measure for `O=C1NC(=S)N/C1=C\c1ccc(-c2cccc([N+](=O)[O-])c2)o1`: 14%; for `N#C/C(=C\c1cc(Br)c(O)c(Br)c1)C(=O)Nc1ccccc1Br`: 14%; for `Cc1nn(CC(=O)Nc2sc3c(c2C#N)CCCC3)c(C)c1[N+](=O)[O-]`: 8%.
`COc1cccc(N2C(=O)/C(=C/c3ccc(O)c(OC)c3)SC2=S)c1`: the inhibition is 22%.
As to `COc1ccc(Br)c(C=Nc2cccc3nsnc23)c1O`, the inhibition is 64% (active).
In the case of `COc1cc(C(=S)N2CCOCC2)cc(I)c1O`, the inhibition was 45%.
The same measure for `Cc1ccc(NC(=O)c2ccc(Cl)c(Cl)c2)c([N+](=O)[O-])c1`: 1%; for `NNC(=O)COc1cccc2ccccc12`: 1%; for `Cc1c(NC(=O)COc2ccc(Cl)cc2Cl)cccc1-c1nc2cc(Cl)ccc2o1`: 54% (active).
The same measure for `COc1ccc(NC(=O)CSc2nc3ccc(N4C(=O)c5ccccc5C4=O)cc3s2)cc1`: 56% (active).
As for `COc1ccc(-n2nc3cc(C)c(NC(=O)c4ccc(-c5ccc([N+](=O)[O-])cc5OC)o4)cc3n2)cc1`, the inhibition was 54% (active).
Turning to `CCc1cc2c(=O)n(N)c(CCC(=O)O)nc2s1`, the inhibition is 6%.
The same measure for `O=C(Nc1ccccc1I)c1ccc(C(=O)Nc2ccccc2I)cc1`: 0%; for `O=C(NCc1ccccn1)C(=O)Nc1ccc(F)cc1`: 12%; for `O=C(NC(=S)Nc1ccc(F)c([N+](=O)[O-])c1)c1cccc(Cl)c1`: 22%.
With `Oc1c(Br)cc(/C=N/Nc2nnc3c(n2)[nH]c2ccccc23)c(O)c1Br`, the inhibition is 12%.
As to `CCOc1cccc2c1N(C(=O)c1ccccc1)C(C)(C)C(=S)C2=C1SC(C(=O)OC)=C(C(=O)OC)S1`, the inhibition is 45%.
`Cc1ccc(C(=O)NC(=S)Nc2cc(Cl)cc(Cl)c2)cc1`: the inhibition was 14%.
The same measure for `Cc1ccccc1N1C(=O)/C(=C/c2cccn2-c2ccc(Br)cc2)C(=O)NC1=S`: 20%; for `O=C(Nc1ccc(Nc2ccccc2)cc1)c1cccc2ccccc12`: 50% (active); for `CSc1nc(-c2ccccc2)c(C#N)c(=O)n1C`: 15%.
Consider `O=C1C(Cl)=CC(=NS(=O)(=O)c2ccccc2)C=C1Br`, for which the inhibition is 26%.
`O=C(CSCc1ccccc1Cl)Nc1cccc(Br)c1`: the inhibition is 17%.
For the compound `CS(=O)(=O)N(Cc1ccc(Cl)cc1)c1ccc(C(=O)N2CCOCC2)cc1`, the inhibition was 8%.
As to `O=C(Nc1ccc(-c2nc3ccccc3o2)cc1)c1ccc(-c2ccc([N+](=O)[O-])cc2)o1`, the inhibition was 48%.
The same measure for `Nc1ncc(Cc2ccc(F)cc2)s1`: 6%; for `CCCCOc1ccc(NC(=O)/C=C/c2ccc(OC)c(OC)c2)cc1`: 3%.
Regarding `COc1cc(C(=O)N/C(=C/c2cccc([N+](=O)[O-])c2)C(=O)Nc2ccc(C)cc2)cc(OC)c1OC`, the inhibition is 7%.
The same measure for `CCCOC(=O)C1=C(C)NC2=C(C(=O)CC(c3ccccc3)C2)C1c1ccccc1Br` (configuration not stated): 58% (active).
Regarding `O=c1c(N=Nc2ccc(Br)cc2)c(O)n(-c2ccccc2)c(=O)n1-c1ccccc1`, the inhibition is 17%.
Regarding `COc1ccc(N=CC2=C(O)CC(c3ccccc3)CC2=O)cc1OC` (configuration not stated), the inhibition is 0%.
